Compound activity deposited in PubChem by National Center for Advancing Translational Sciences (NCATS).
TDP1 cell CPT – qHTS for Inhibitors of human tyrosyl-DNA phosphodiesterase 1 (TDP1): qHTS in cells in presence of CPT; 420,000 compounds, 12% hits; Potency, µM (series often up to 46.2 µM), for the others: at the top dose activity change, negative = growth inhibition, actives largely listed as inhibitors; chicken DT40 Tdp1-/-;hTDP1 cells + 20 nM CPT, ATP luminescence, 48 h; note: % is set by controls: 0 for no effect and ±100 for the full control effect; nearly all actives have a fitted effect of over 55% in size
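Cell growth measured by CellTiter-Glo luminescence after a minimum 48 h, 37 C compound exposure with 20 nM CPT in Tdp1-knockout DT40 cells stably expressing hTDP1, seeded 400/well; qHTS titration format.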
TDP1 block – qHTS Assay for Inhibitors of Tyrosyl-DNA Phosphodiesterase (TDP1) | recombinant TDP1, AlphaScreen DNA substrate cleavage | Potency, µM (highest dose often 130 µM), for inactives: top-dose activity change, negative = inhibition, most hits filed as inhibitors | 350,000 compounds, 0.28% hits | AID 485290, 2010; note: % is set by controls: 0 for no effect and ±100 for the full control effect; nearly all actives have a fitted effect of over 40% in size
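AlphaScreen read-out: signal falls as enzyme removes the 3' tyrosine-FITC from a 5'-biotinylated DNA oligo (15 nM, 5 min, RT). Enzyme was E. coli-made recombinant Tdp1 at 1 nM, exposed to compound for 15 min beforehand; beads 10 ug/ml, 10 min.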
DT40 TDP1 no CPT – qHTS for Inhibitors of human tyrosyl-DNA phosphodiesterase 1 (TDP1): qHTS in cells in absence of CPT. AID 686978, 2013. Potency, µM (top dose mostly 46.2 µM), for inactives: at the top dose activity change, negative = growth inhibition, hits mostly inhibitors. 420,000 compounds, 15% hits. DT40 Tdp1-/- hTDP1 cells, no CPT, ATP luminescence, 48 h; note: % is set by controls: 0 for no effect and ±100 for the full control effect; nearly all actives have a fitted effect of over 55% in size
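Luminescent ATP content (CellTiter-Glo) served as the growth readout. Knockout chicken DT40 cells expressing human TDP1 were exposed to compounds without camptothecin for a minimum 48 hr at 37 °C.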
ClpP mod – qHTS Assay for Activators of ClpP. ATP-dependent Clp protease proteolytic subunit (Bacillus subtilis (strain 168)), P80244. purified B. subtilis ClpP, FRET peptide cleavage, 20 min. Potency, µM (top dose mostly 57.5 µM), without a hit: at the highest dose activity change, negative = active. 340,000 compounds, 1.9% hits. AID 651965, 2013; active = well fitted falling curve with a large enough effect; inconclusive = small, poorly fitted or top-dose-only effect; inactive = no such curve, though single readings can be large or run the other way; note: the source files actives as falling curves though it sought activators and does not explain the sign; nearly all actives have a fitted effect of over 65% in size
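FRET quenching reversal measured ClpP activation: 10 microg/mL B. subtilis ClpP at pH 8 with the FRET-FV decapeptide, read at 430 nm after 320 nm excitation. The 20-min minus 0-min signal was scaled between DMSO/no-enzyme wells and ADEP (5.8 microM final).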
Active calls of the source: *; u = inconclusive; x = not tested or not shown; ! = not active in a repeat; [ ] = remark or other dose. An excerpt weighted towards active compounds, which were near 17% of everything screened. Unless noted, calls come from the whole dose curve; as a rule, active = well fitted curve in the direction sought with a large enough effect; inconclusive = small, poorly fitted or top-dose-only effect, or another doubt; inactive = no such curve, though single readings can be large; an effect the other way counts as inactive or inconclusive. Potency is the fitted concentration of half-maximal effect.

SMILES	TDP1 cell CPT	TDP1 block	DT40 TDP1 no CPT	ClpP mod
COc1ccccc1CNC(=O)CN(c1ccccc1OC)S(C)(=O)=O	-25%	7%	-28%	1%
O=C(OC1CC2CC1[C@H]1CCCCN1C2=O)N1CCN(c2ccccc2)CC1 (stereo partly specified)	2%	x	u	1%
O=C1CCC=C1C(O)c1ccc2c(c1)OCO2 (stereo unspecified)	x	4%	x	x
COC(=O)c1cccc(/C=N/NC(N)=S)c1O	0.18µM*	0%	0.26µM*	-20%
CCNC(=S)N1CCN(c2nc(CC)nc3sc4c(c23)CCCC4)CC1	u	x	u	1%
Cc1ccc(C)c(CNC(=O)C2CCCCN2S(=O)(=O)c2ccc(F)cc2)c1 (stereo unspecified)	u	-5%	u	0%
COc1ccc(CCNc2nc(-c3cccnc3)cs2)cc1OC	u	5%	u	-1%
CC(C)(C)OC(=O)C[C@@H]1C/C=C\C[C@@H](CC(=O)N(CCO)Cc2ccccc2)C(=O)NC[C@H](c2ccccc2)OC1=O	12µM*	-1%	u	-1%
NC(=O)Cn1cc(/C=N/NC(=O)c2ccc(Cn3cc(Cl)cn3)o2)c(-c2ccccc2)n1	6%	-6%	1%	-18%
O=C(Nc1ccc(CN2CCOCC2)cc1)c1ccc(Br)o1	21%	x	-16%	-2%
Cn1c(=O)c2c(nc(N3CCOCC3)n2CCc2ccccc2)n(C)c1=O	-23%	7%	-8%	-4%
Cc1nc2sc(C(N)=O)c(N)c2c(-c2ccc(Br)cc2)c1C(=O)Nc1ccc(Cl)cc1	u	-9%	u	-5%
COc1ccc(C(=O)Cn2c(NCCCO)nc3ccccc32)cc1OC	u	x	u	2%
COc1ccccc1N1CCN(c2nc(CNC(=O)c3sc(C)nc3C)nc3ccccc23)CC1	6.5µM*	x	5.2µM*	x
CC(=O)Nc1ccc(NS(=O)(=O)c2ccc3c(c2)CCCN3C(C)=O)cc1	4%	8%	2%	-4%
Cc1cc(C)c(C#N)c(SCC(=O)c2ccc(Cl)cc2Cl)n1	u	3%	16µM*	-2%
CCN(c1ccccc1)S(=O)(=O)c1ccc(Cl)c(NC(=O)CN(C)C2CCN(C)CC2)c1	u	x	16µM*	x
Cc1ccc(C(=O)N2c3nc(-c4ccco4)nn3C3(CCCCC3)[C@@H]3CCCC[C@@H]32)cc1	16µM*	-2%	15µM*	-1%
Cc1c(NC(=O)c2ccccc2F)cccc1-c1nc2cccnc2s1	-28%	0%	-25%	0%
CCCCCn1c(C(Cc2ccccc2)NC(=O)COC)nc2ccccc21 (stereo unspecified)	18µM*	5%	26µM*	1%
CCOC(=O)c1c(-c2ccc(-c3ccccc3)cc2)csc1NC(=O)c1cccc(N2C(=O)CCC2=O)c1	8.2µM*	3%	6.5µM*	16µM*
CCn1c(SCC(=O)c2[nH]c(C)c(C(C)=O)c2C)nnc1-c1ccccc1	23µM*	0%	26µM*	-1%
O=C(O)C1C2CCC1C(O)C2 (stereo unspecified)	2%	x	4%	-3%
COc1ccc2c(c1OC)C(=O)O[C@H]2C1c2c(cc3c(c2OC)OCO3)CCN1C (stereo partly specified)	16µM*!	12%[56.1 µM]	u	x
Cc1cc(Cl)ccc1NC(=O)Cn1nnc2sc(-c3ccccc3)cc2c1=O	0%	0%	u	-4%
SMILES	TDP1 cell CPT	TDP1 block	DT40 TDP1 no CPT	ClpP mod
Clc1ccc(-c2nnc(SCc3nc4ccccc4[nH]3)o2)c(Cl)c1	u	3%	9.2µM*	3%
CC(C)CN(C[C@@H](O)[C@H](Cc1ccccc1)NC(=O)O[C@H]1CCOC1)S(=O)(=O)c1ccc(N)cc1	x	7%	x	x
CCCCC(CC)Cn1c(Oc2ccccc2)nc2c1c(=O)n(C)c(=O)n2C (stereo unspecified)	u	-7%	u	2%
Cc1cc(-c2ccccc2)n2nc(-c3cccc(Br)c3)cc2n1	u	x	u	-27%
Cc1ccc(/C=C2/C(=O)ON=C2c2ccccc2)o1	21µM*	-1%	15µM*	-4%
CCOC(=O)/C(=C/c1c(C)n(C)c2ccc([N+](=O)[O-])cc12)C(C)=O	u	3%	9.2µM*	x
Cc1cnc(SCc2ccccn2)nc1C1CCCN(Cc2ccsc2)C1 (stereo unspecified)	15µM*	x	15µM*	x
COc1ccc(OC)c(C(=O)c2oc3ccccc3c2NC(C)=O)c1	23µM*	6%	16µM*	1%
O=C(CN(Cc1ccccc1)S(=O)(=O)c1ccc(S(=O)(=O)N2CCOCC2)cc1)Nc1ccccc1	8%	5%	-11%	-3%
COc1cccc(OC)c1C(=O)Nc1ccc(N2CCN(C(=O)c3ccco3)CC2)cc1	10%	10%	7%	x
Cc1cc(C)nc(NC(=O)c2ccc(COc3ccccc3Cl)cc2)c1	18µM*	5%	26µM*	x
Clc1ccccc1CSC1=NCCN1	-18%	0%	-6%	2%
CC(=O)N1c2ccc(S(=O)(=O)NCC3CCC(C(=O)Nc4ccc(C)cc4)CC3)cc2CC1C (stereo unspecified)	u	0%	u	1%
CC(C)NC(=O)c1ccccc1NS(=O)(=O)c1ccc(Br)s1	u	5%	21µM*	0%
Cc1ccc(/C=C/C(=O)NC(=S)Nc2ccccc2C(=O)NC2CCCCC2)cc1	13µM*	4%	12µM*	-1%
Cc1ccc(N2C(=O)CC(Cc3ccc(Cl)cc3)C2=O)cc1 (stereo unspecified)	-2%	x	6%	7.1µM*
CCN=C1S/C(=C\c2cn(CC)c3ccccc23)C(=O)N1CC	23µM*	5%	10µM*	x
COc1ccc(S(=O)(=O)N2CCCCC2)cc1NC(=O)[C@@H]1CCCN1C(=O)c1cccs1	-1%	-1%[56.1 µM]	-21%	-3%
COc1ccccc1NC(=O)Cn1c(=O)c(CNc2ccccc2)cc2cc(OC)c(OC)cc21	5.2µM*	8%	6.5µM*	4%
Cc1ccc(S(=O)(=O)N2CCN(C(=O)COC(=O)/C=C/c3ccccc3[N+](=O)[O-])CC2)c(C)c1	u	-7%	u	x
CCCCC1S/C(=N/N=C/c2ccco2)NC1=O (stereo unspecified)	16µM*	8%	u	4%
O=S(=O)(c1ccc(F)cc1)N1CCN(c2ccccn2)CC1	18%	-8%	2%	x
COc1ccc(CNC(=O)CN(c2ccccc2OC)S(=O)(=O)c2cccs2)cc1	16µM*	1%	u	1%
CCOC(=O)c1c(C)[nH]c(C)c1S(=O)(=O)NCCc1ccco1	4%	4%	4%	1%
